Results filed as inconclusive are left out. A call without a number means that no potency is given here. Active and inactive are the calls of the source. The call rests on the fitted dose curve; in most records, active means well fitted activation curve with a large enough effect; inconclusive means small, poorly fitted or top-dose-only effect; inactive means no such curve, though single readings can be large or run the other way.
Target: Relaxin receptor 1 (Homo sapiens) (UniProt Q9HBX9)
Experiment: qHTS Assay for Agonists of the Relaxin Receptor RXFP1: THP1 Hit Validation; further: nearly all actives have a fitted effect of over 60% in size
From the text: The relaxin hormone is involved in the variety of biological functions in normal tissues and diseases. The role of relaxin is well-established in female reproduction and parturition, mammary gland and endometrial development, maintenance of myometrial quiescence during pregnancy. Relaxin signaling through its G protein-coupled receptor (GPCR) RXFP1 results in ECM remodeling through regulation of collagen deposition, cell invasiveness, proliferation and overall tissue homeostasis. […] Recombinant human relaxin (rhRlx) is currently being tested in clinical trials as a protective agent in congestive heart failure, in treating severe preeclampsia, and as an anti-fibrotic agent in systemic sclerosis.
Upon relaxin binding RXFP1 activation leads to the activation of adenylate cyclase (AC) via Gs. cAMP will activate PKA, which phosphorylates many signaling proteins. Thus, detection of cAMP increase is an easy and reliable indication of relaxin receptor activation. […] RXFP1 activation was assayed by changes in cAMP levels as detected with a time-resolved fluorescence energy transfer (TR-FRET) cAMP detection kit. […]
This is a cell-based assay for cAMP second messenger response to screen for agonists of the RXFP1 receptor. […] The cells were lysed and the cAMP levels were measured with a TR-FRET cAMP kit. […] The EC50 values were determined from concentration-response data modeled with the standard Hill equation […]
Potency means the concentration at half of the fitted maximal effect.

Sequence of Relaxin receptor 1 (Homo sapiens) (Q9HBX9 whole entry, looked up): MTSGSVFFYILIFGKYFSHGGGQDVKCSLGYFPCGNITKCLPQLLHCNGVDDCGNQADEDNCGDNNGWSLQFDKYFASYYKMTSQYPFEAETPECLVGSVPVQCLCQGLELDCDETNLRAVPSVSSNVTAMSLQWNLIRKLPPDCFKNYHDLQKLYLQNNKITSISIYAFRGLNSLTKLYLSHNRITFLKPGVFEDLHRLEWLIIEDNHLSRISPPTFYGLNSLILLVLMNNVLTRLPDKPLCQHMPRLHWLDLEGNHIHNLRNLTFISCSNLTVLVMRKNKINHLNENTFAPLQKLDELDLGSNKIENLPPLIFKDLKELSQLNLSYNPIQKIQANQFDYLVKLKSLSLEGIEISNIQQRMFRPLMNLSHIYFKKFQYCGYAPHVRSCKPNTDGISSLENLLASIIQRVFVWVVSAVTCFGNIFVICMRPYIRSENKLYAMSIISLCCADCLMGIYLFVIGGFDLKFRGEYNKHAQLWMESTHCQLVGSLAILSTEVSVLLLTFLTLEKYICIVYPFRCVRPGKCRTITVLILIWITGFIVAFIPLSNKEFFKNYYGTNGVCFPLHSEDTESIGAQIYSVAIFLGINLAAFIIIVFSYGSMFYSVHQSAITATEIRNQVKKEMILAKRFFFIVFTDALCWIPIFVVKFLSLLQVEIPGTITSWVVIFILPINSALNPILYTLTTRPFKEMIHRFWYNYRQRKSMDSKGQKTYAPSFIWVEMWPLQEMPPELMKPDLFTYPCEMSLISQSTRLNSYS

Row | SMILES | Potency
1 | CCC(Oc1cc(Cl)ccc1Cl)C(=O)N1CCC2(CC1)OCCO2 (configuration not stated) | inactive
2 | O=c1[nH]c(O)c(N=Nc2ccc([N+](=O)[O-])cc2)c(=O)[nH]1 | 11 µM (active)

Reference: PubChem BioAssay AID492949 (National Center for Advancing Translational Sciences (NCATS), 2010)
